The panel holds about 83,000 compounds, 20% with a hit somewhere; the sample as a whole holds those more often.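 Each cell line was grown in a 96-well plate and treated with one concentration of compound for 48 hours. Values below 10 were considered active.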 Activity calls are given as the source filed them.
Key:
Experiment in all cases: NCI-60 one-dose screen, 48 h (100 = growth as untreated, 0 = no growth, -100 = all killed)
Conditions in all cases: 10 µM unless noted
NCI-H23 lung = tested on: NCI-H23 lung
NCI-H226 lung = tested on: NCI-H226 lung
NCI-H322M lung = tested on: NCI-H322M lung
HOP-62 NSCLC = tested on: HOP-62 NSCLC
HOP-92 NSCLC = tested on: HOP-92 NSCLC
NCI-H522 lung = tested on: NCI-H522 lung
A549/ATCC NSCLC = tested on: A549/ATCC NSCLC
786-0 renal = tested on: 786-0 renal
COLO 205 colon = tested on: COLO 205 colon
NCI-H460 lung = tested on: NCI-H460 lung

Measured: growth

CC1=N/C(=C\c2cccc(Br)c2)C(=O)O1
inactive: NCI-H23 lung 106% | NCI-H226 lung 106% | NCI-H322M lung 106% | HOP-62 NSCLC 92.8% | HOP-92 NSCLC 107% | NCI-H522 lung 87.7% | A549/ATCC NSCLC 89.3% | 786-0 renal 102% | COLO 205 colon 106%

NCc1cn2cc(Cl)sc2n1
inactive: NCI-H23 lung 107% | NCI-H226 lung 101% | NCI-H322M lung 90.3% | HOP-62 NSCLC 112% | HOP-92 NSCLC 101% | NCI-H522 lung 95.5% | A549/ATCC NSCLC 92.9% | 786-0 renal 106% | COLO 205 colon 114%

ClC1=C2NC=NC2n2c(nnc2-c2ccc(Cl)cc2)N1 (stereo not given)
inactive: NCI-H23 lung 107% | NCI-H226 lung 96.2% | NCI-H322M lung 110% | HOP-62 NSCLC 98.7% | HOP-92 NSCLC 109% | NCI-H522 lung 73.2% | A549/ATCC NSCLC 81.4% | 786-0 renal 97.2% | COLO 205 colon 89.8%

COc1ccc(CCN2CC=Cn3c2nc2ccccc2c3=O)cc1
inactive: NCI-H23 lung 25% | NCI-H226 lung 11.7% | NCI-H322M lung 47.3% | HOP-62 NSCLC 39.9% | HOP-92 NSCLC 28.1% | A549/ATCC NSCLC 24.1%
active: NCI-H460 lung 5.96% | NCI-H522 lung 4.09% | COLO 205 colon -43.2%

O=C1CCc2c(sc3[nH]c(=S)n(Cc4ccccc4)c(=O)c23)C1
active: NCI-H23 lung 0.541% | HOP-92 NSCLC -19.5% | NCI-H522 lung 2.03%
inactive: NCI-H226 lung 51.2% | NCI-H322M lung 30.1% | HOP-62 NSCLC 10.2% | A549/ATCC NSCLC 13.9% | 786-0 renal 30.9% | COLO 205 colon 32.3%

CCC(c1ccc(O)cc1)C(CC)c1ccc(O)c(F)c1 (stereo not given)
inactive: NCI-H23 lung 77% | NCI-H226 lung 91.6% | NCI-H322M lung 91.1% | HOP-62 NSCLC 94.5% | HOP-92 NSCLC 59.5% | NCI-H522 lung 77.9% | A549/ATCC NSCLC 89% | 786-0 renal 75.4% | COLO 205 colon 114%

CCN1CCN(Cc2ccc(NC(=O)Nc3nc4ccc(Oc5ccnc(C(=O)NC)c5)cc4s3)cc2C(F)(F)F)CC1
active: NCI-H23 lung -12.2% | NCI-H226 lung -1.71% | HOP-62 NSCLC -13% | NCI-H460 lung -66.7% | HOP-92 NSCLC -68.3% | NCI-H522 lung -46.5% | A549/ATCC NSCLC -41.7% | COLO 205 colon -40.5%
inactive: NCI-H322M lung 17.1%

COc1ccccc1-c1ccc2c(N)c(C(=O)c3ccc4c(c3)OCO4)sc2n1
inactive: NCI-H23 lung 82.1% | NCI-H226 lung 96.7% | NCI-H322M lung 94.7% | HOP-62 NSCLC 73.3% | HOP-92 NSCLC 67.8% | NCI-H522 lung 18.6% | A549/ATCC NSCLC 46.1% | 786-0 renal 86% | COLO 205 colon 89.1%

O=C(Nc1ccc(CN2CCOCC2)cc1)c1[nH]ncc1Nc1ncnc2sccc12
inactive: NCI-H226 lung 15.5% | HOP-62 NSCLC 20.1% | HOP-92 NSCLC 22.9% | A549/ATCC NSCLC 13.6%
active: NCI-H23 lung -3.72% | NCI-H322M lung 6.2% | NCI-H460 lung 3.28% | NCI-H522 lung 7.15% | COLO 205 colon -34.9%

CN(CC(=O)N(Cc1ccc(C2CCCCC2)cc1)c1ccc(C(=O)NO)cc1)S(=O)(=O)c1c(F)c(F)c(F)c(F)c1F
inactive: NCI-H23 lung 53.9% | NCI-H226 lung 100% | NCI-H322M lung 90% | HOP-62 NSCLC 103% | NCI-H460 lung 99.5% | HOP-92 NSCLC 95% | NCI-H522 lung 45.3% | A549/ATCC NSCLC 102% | COLO 205 colon 67.9%

O=C1C=CC(=O)c2c1nc1n2CCCC1
inactive: NCI-H23 lung 39.2% | NCI-H226 lung 95% | NCI-H322M lung 29.8% | HOP-62 NSCLC 80% | HOP-92 NSCLC 132% | NCI-H522 lung 72.5% | A549/ATCC NSCLC 41.6% | 786-0 renal 93.3% | COLO 205 colon 33.2%

CCN(CC)CC(O)CNc1c2ccc([N+](=O)[O-])cc2nc2cc(OC)c(OC)cc12 (stereo not given)
active: NCI-H23 lung -27.2% | NCI-H226 lung -39.1% | NCI-H322M lung -43.5% | HOP-62 NSCLC -51% | HOP-92 NSCLC -57.4% | NCI-H522 lung -65.6% | A549/ATCC NSCLC -22% | 786-0 renal -8.36% | COLO 205 colon -71%

CCN(CC)c1ccc(CNc2cc(C)nc3ccc(OC)cc23)cc1
inactive: NCI-H23 lung 21.2% | NCI-H226 lung 75.8% | HOP-62 NSCLC 102% | HOP-92 NSCLC 20.7% | NCI-H522 lung 24.6% | A549/ATCC NSCLC 70.2% | 786-0 renal 73.7%
active: NCI-H322M lung -5.55% | COLO 205 colon -75.2%

CCOC(=O)CC(=O)c1c(C)cc(C)cc1C
inactive: NCI-H23 lung 111% | NCI-H226 lung 104% | NCI-H322M lung 114% | HOP-62 NSCLC 110% | HOP-92 NSCLC 111% | NCI-H522 lung 62.5% | A549/ATCC NSCLC 107% | 786-0 renal 98.3% | COLO 205 colon 117%

CCCCNC(=O)NS(=O)(=O)c1ccc(N2N=C(c3cc(C)ccc3C)CC2c2cc(OC)c(OC)c(OC)c2)cc1 (stereo not given)
inactive: NCI-H226 lung 75.2% | NCI-H322M lung 66.7% | HOP-62 NSCLC 53.8% | HOP-92 NSCLC 62.4% | NCI-H522 lung 53.7% | A549/ATCC NSCLC 32.6% | 786-0 renal 47.9% | COLO 205 colon 44.7%
active: NCI-H23 lung -26.1%
